A selection: hits, their analogues and other compounds. The true share with any hit is near 2.6%.
Cruzain inh Det: qHTS Assay for Promiscuous and Specific Inhibitors of Cruzain (with detergent); Potency, µM, actives largely listed as inhibitors; purified cruzain, Z-FR-AMC fluorescence, 0.01% Triton; hit rate 0.43% among 200,000; also: nearly all actives have a fitted effect of over 40% in size
Target sequence (P25779 123-467 limits assumed): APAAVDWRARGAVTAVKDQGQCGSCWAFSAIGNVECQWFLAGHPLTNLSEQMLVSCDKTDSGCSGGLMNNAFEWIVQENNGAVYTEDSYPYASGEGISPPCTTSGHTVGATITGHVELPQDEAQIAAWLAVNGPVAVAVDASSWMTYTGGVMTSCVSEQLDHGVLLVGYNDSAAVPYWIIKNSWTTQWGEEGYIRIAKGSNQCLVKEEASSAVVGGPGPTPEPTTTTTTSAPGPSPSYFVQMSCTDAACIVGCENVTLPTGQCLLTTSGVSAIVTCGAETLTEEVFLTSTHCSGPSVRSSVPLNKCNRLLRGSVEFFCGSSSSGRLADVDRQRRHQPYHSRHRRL
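Read-out: AMC fluorescence (360 nm excitation, 450 nm emission), four reads over 2 min, first-to-third difference used. Conditions: cruzain 1.5 nM, Z-FR-AMC 2 uM, pH 5.5 acetate, 5 mM DTT, 0.01% Triton X-100.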
Cruzain inh noDet: qHTS Assay for Promiscuous and Specific Inhibitors of Cruzain (without detergent) | Cruzipain (Trypanosoma cruzi), P25779 | purified cruzain, Z-FR-AMC fluorescence, no detergent | Potency, µM, actives largely listed as inhibitors | hit rate 2.3% among 200,000 | AID 1476, 2009; also: nearly all actives have a fitted effect of over 40% in size
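Purified cruzain at 1.5 nM, pre-incubated 15 min with compound at room temperature in 100 mM sodium acetate pH 5.5, 5 mM DTT, 0.00005% Triton X-100. Reaction started with 2 uM Z-FR-AMC; AMC fluorescence increase over 60 s gives rate.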
Each line names hits and unclear results; the compound was inactive in the other large screens. Calls follow the shape of the dose curve; as a rule, active = well fitted curve in the direction sought with a large enough effect; inconclusive = small, poorly fitted or top-dose-only effect, or another doubt; inactive = no such curve, though single readings can be large; an effect the other way counts as inactive or inconclusive.

O=C(Nc1ccc(Cl)cc1C(=O)c1ccccc1)c1ccccc1	none
COc1ccc(-c2nc3ccc(NS(=O)(=O)c4ccc(C)cc4)cc3o2)cc1	none
CCc1ccc(/C=N/NC(=O)c2cc(C3CC3)nc3ccc(Br)cc23)s1	Cruzain inh noDet 25µM
Cc1ccc(NC(=O)Cn2c(=O)n(Cc3ccc4c(c3)OCO4)c(=O)c3ccc(C(=O)NC4CCCCC4)cc32)c(C)c1	none
COc1ccc(-n2c(=O)c(-c3cccs3)nc3cnc(N(C)C)nc32)cc1	none
CCn1c(N2CCN(S(=O)(=O)c3ccccc3C(F)(F)F)CC2)nc2ccccc21	none
COc1ccccc1[C@@H]1C(c2ccc(F)cc2)=NN(c2ccccc2)[C@H]1C(=O)N1CCOC1=O	Cruzain inh noDet inconclusive
CCCN(CCC)C(=O)Cn1nnc2sc(-c3ccccc3)cc2c1=O	none
COCCn1c(=NC(=O)c2ccc(S(=O)(=O)N3CCc4ccccc4C3)cc2)sc2cc(S(N)(=O)=O)ccc21	Cruzain inh noDet inconclusive
O=C(CN1C(=O)C2CC=CCC2C1=O)Nc1nnc(SCc2ccc(Cl)cc2)s1 (stereo not drawn)	none
CCCCOc1ccc(CNC(=O)NS(=O)(=O)c2ccc(OCC)cc2)cc1	Cruzain inh noDet 20µM
CC(C)(C)c1ccc(C(=O)NCC(=O)OCC(=O)Nc2ccccc2[N+](=O)[O-])cc1	none
O=C(NCc1ccccc1Cl)c1cc2c(s1)-c1ccccc1SC2	Cruzain inh noDet 25µM
O=C1OCCN1C(=O)[C@H]1[C@H](c2ccc(F)cc2)C(c2cccc(Cl)c2)=NN1c1ccccc1	Cruzain inh noDet 20µM
CCc1ccc(NC(=O)C(=O)NCCc2csc(-c3cccc(F)c3)n2)cc1	none
CCC(=O)N1c2ccc(S(=O)(=O)N3CCC(C)CC3)cc2CC1C (stereo not drawn)	none
COc1cc(OC)c(NC(=O)CN(C)S(=O)(=O)c2ccc3c(c2)CCCC(=O)N3)cc1Cl	none
CCCc1nc2ccccc2c(=O)n1-c1cccc(OC)c1	none
CNC(=O)NC1CCCc2ccccc21 (stereo not drawn)	none
COc1ccc(Br)cc1CNC(=O)c1cnc2sc(N3CCC(C)CC3)nn2c1=O	none
Cc1ccc(Cn2c(CN3CCC(C(=O)NCCc4ccccc4)CC3)cc3ccccc32)cc1	none
COc1ccc(Oc2ncc3nc(-c4ccc(OC)cc4)c(=O)n(C)c3n2)cc1	none
COC(=O)c1ccc(CSc2nc3c([nH]c4ccccc43)c(=O)n2-c2cccc(Cl)c2)o1	none
Cc1sc(NC(=O)c2cccc([N+](=O)[O-])c2)c(C(N)=O)c1-c1ccc(C(C)(C)C)cc1	Cruzain inh noDet 12.6µM
CCn1cc(C(=O)N2CCN(c3cc(Cl)ccc3C)CC2)c(=O)c2cc(S(=O)(=O)N3CCOCC3)ccc21	Cruzain inh noDet inconclusive
O=C(NCc1cccc(Cl)c1)c1cc2ccc3cccnc3c2[nH]1	none
COc1cccc(CNC(=O)CSc2nc3ccccc3nc2Cc2ccc(C)cc2)c1OC	none
CC1CCN(c2ccc(/C=N/n3nnnc3N)cc2[N+](=O)[O-])CC1	none
CCOc1ccc(C(=O)NCC(=O)OCC(=O)N2CCCCC2)cc1	none
COc1cccc(-c2nn(-c3ccccc3)cc2C(=O)n2nnc3ccccc32)c1	Cruzain inh noDet 31.6µM
CCc1ccccc1NC(=O)C1=CC(c2ccc3c(c2)OCO3)=NS(=O)(=O)N1C	none
O=C(Cn1c(=O)n(Cc2ccc3c(c2)OCO3)c(=O)c2ccccc21)N1CCCc2ccccc21	Cruzain inh noDet 31.6µM
CC1=NN(c2ccccc2)C(=O)/C1=C/c1c(O)n(-c2ccc(F)c(Cl)c2)[nH]c1=O	Cruzain inh Det 22µM
CCc1ccc(-c2cc(-c3n[nH]c(=S)n3CC)c3ccccc3n2)cc1	Cruzain inh noDet 15.8µM
CN(C)S(=O)(=O)c1ccc(C(=O)Nc2nnc(Cc3ccccc3)s2)cc1	none
O=C(NC1CCCCC1)C(c1ccc(F)cc1)N(C(=O)Cc1ccsc1)c1ccc(F)cc1 (stereo not drawn)	none
COc1ccc(NC(=O)CSc2nc3c(c(=O)[nH]2)CCC3)cc1	none
O=C(Nc1cccc(Cl)c1)c1cc(S(=O)(=O)N2CCCc3ccccc32)ccc1F	none
Cc1cccc(NC(=O)c2ccc3c(O)c(S(=O)(=O)c4ccccc4)c(=O)[nH]c3c2)c1C	none
COc1cccc(C2=NS(=O)(=O)N(C)C(C(=O)Nc3ccccc3SC)=C2)c1	Cruzain inh noDet 13µM
CCc1nonc1NC(=O)c1oc2cc(C)c(C)cc2c1C	none
O=C(O)C[C@H](Cc1ccccc1Cl)C(=O)O	none
COc1ccc(-c2cc(C(=O)Nc3ccccc3SC)no2)cc1	Cruzain inh noDet 5µM
CC(CNC(=O)C(C)(C)C)NC(=O)C(C)(C)C (stereo not drawn)	Cruzain inh noDet 5µM
O=C(COC(=O)c1ccc2ccccc2c1)Nc1ncc(C(F)(F)F)cc1Cl	none
CCSc1nnc(NC(=O)c2ccccn2)s1	none
O=C(Nc1ccc(-c2cn3ccccc3n2)cc1)c1ccc(Cl)cc1	Cruzain inh noDet 13µM

Screening results: PubChem BioAssay, National Center for Advancing Translational Sciences (NCATS)
